# Bioassay records deposited in PubChem by National Center for Advancing Translational Sciences (NCATS).
# PLK1 PBD inh: inhibitors of human PLK1 polo-box domain binding | P53350 | Plk1 PBD binding of FITC phosphopeptide, fluorescence polarization | Potency, µM, inactives show max response, negative = inhibition, hits mostly inhibitors | actives 2.8% (n = 360,000) | AID 720504; further: series mostly up to about 57 µM; nearly all actives have a fitted effect of over 65% in size
# Target sequence (P53350 whole entry, looked up, the tested form may be a part): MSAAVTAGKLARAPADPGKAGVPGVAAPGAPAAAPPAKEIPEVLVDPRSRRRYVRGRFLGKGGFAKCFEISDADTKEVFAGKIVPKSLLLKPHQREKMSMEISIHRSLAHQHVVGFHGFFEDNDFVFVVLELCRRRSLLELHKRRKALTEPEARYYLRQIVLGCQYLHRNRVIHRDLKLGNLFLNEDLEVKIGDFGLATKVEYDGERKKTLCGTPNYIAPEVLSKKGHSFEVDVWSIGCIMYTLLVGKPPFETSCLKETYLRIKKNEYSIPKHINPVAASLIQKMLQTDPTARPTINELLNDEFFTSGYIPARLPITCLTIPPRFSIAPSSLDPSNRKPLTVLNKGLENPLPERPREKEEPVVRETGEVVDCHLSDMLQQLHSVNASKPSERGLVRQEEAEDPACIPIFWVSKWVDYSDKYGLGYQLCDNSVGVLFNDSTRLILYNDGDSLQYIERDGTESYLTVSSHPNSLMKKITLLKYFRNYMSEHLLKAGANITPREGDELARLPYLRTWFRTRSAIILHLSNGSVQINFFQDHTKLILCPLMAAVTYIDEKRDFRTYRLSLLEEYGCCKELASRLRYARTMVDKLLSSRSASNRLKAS
# ALDH1A1 block: inhibitors of human aldehyde dehydrogenase 1A1. Potency, µM (titrated, usually from 75.3 µM), for the others: at the top dose activity, negative = inhibition, most hits filed as inhibitors. AID 1030. P00352. actives 7.3% (n = 220,000). Purified ALDH1A1, NADH fluorescence, propionaldehyde substrate; active means well fitted inhibition curve with a large enough effect, not every such curve was filed as active; inconclusive means small, poorly fitted or top-dose-only effect, or another doubt; inactive means no such curve, though single readings can be large or run the other way;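 further: plate controls were no enzyme wells and a reference inhibitor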
# Sfp inh: blocks B. subtilis Sfp PPTase activity | Biochemical Sfp PPTase activity, qHTS | Q9F4F7 | AID 1490 | actives 3.5% (n = 310,000) | Potency, µM, for inactives: largest response in the series, negative = inhibition, hits mostly inhibitors;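 further: the enzyme is Sfp with the accession as filed and its product quenches rhodamine fluorescence; 0% = enzyme reaction without inhibitor and -100% = no enzyme wells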
#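 Reaction rates are the 30-min fluorescence difference (ex 525, em 598 nm) in wells containing 15 nM Sfp, 5 uM rhodamine-CoA and 12.5 uM BHQ-2-YbbR at pH 7.6 with 10 mM MgCl2.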
# RORg inh: inhibitors of mouse ROR gamma transcriptional activity; Potency, µM (highest dose often 53.6 µM), without a hit: top-dose activity change, negative = inhibition, usual class: inhibitors; actives 5.4% (n = 310,000); Drosophila S2 Gal4-RORgamma UAS-luciferase reporter, 20 h; P51450; AID 2551; further: nearly all actives have a fitted effect of over 60% in size
#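 Compounds are pin-transferred onto Drosophila Schneider cells expressing a copper-inducible Gal4–ROR gamma transactivation domain fusion. After 1 hr, copper sulfate is added to 700 uM final; luciferase is read 20 hr later.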
# Gal4-VP16 FLuc: counter-screen for ROR gamma inhibitors: Gal4-VP16 reporter. AID 2546. Drosophila S2 Gal4-VP16 UAS-luciferase, luminescence, 20 h. actives 3.5% (n = 310,000). Potency, µM (top dose mostly 53.6 µM), without a hit: top-dose activity, negative = inhibition, usual class: inhibitors;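 further: Gal4-VP16 expression switched on by copper sulfate through the metallothionein promoter; nearly all actives have a fitted effect of over 50% in size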
# An asterisk follows results filed as active; ? = inconclusive; · = no result given; [ ] = remark or other dose. In the library only some 12% were active in any assay of this set; here they are far more common. Unless noted, the call rests on the fitted dose curve; in most records, active means well fitted curve in the direction sought with a large enough effect; inconclusive means small, poorly fitted or top-dose-only effect, or another doubt; inactive means no such curve, though single readings can be large; an effect the other way counts as inactive or inconclusive. Unless noted, on the % scale 0 is the no-effect control and ±100 the full control effect; potency means the concentration at half of the fitted maximal effect.
SMILES,PLK1 PBD inh,ALDH1A1 block,Sfp inh,RORg inh,Gal4-VP16 FLuc
N#C/C(=C/c1ccncc1)c1nc2ccccc2s1,-9%,-10%,-13%,-44%,?
COc1ccc2cccc(N3CCN(CCNC(=O)c4ccc(F)cc4)CC3)c2c1,·,?,-12%,11%,-4%
O=C(Nc1nc(-c2ccc(Cl)cc2)cs1)c1cccnc1,12µM*,0%,-7%,1%,10%
COc1ccc(N2CCN(C(=O)/C=C/[C@H]3O[C@@H](n4ccc(=O)[nH]c4=O)[C@H](O)[C@@H]3O)CC2)cc1,-1%,·,·,·,·
CC(=O)N[C@@H](C=O)[C@@H](O)[C@H](O)[C@H](O)CO,·,6%,2%,-9%,5%
CC1(C)S[C@@H]2[C@H](NC(=O)C3(N)CCCCC3)C(=O)N2[C@@H]1C(=O)O,·,-9%[13.5 µM],·,·,·
CC(=O)N/C(=C/c1ccc(OS(=O)(=O)c2ccc(C)cc2)cc1)C(=O)NCCCO,4%,2.2µM*,24%,-4%,7%
COc1ccc(CN2C(=O)CCCC2(C)c2nc3ccccc3[nH]2)cc1 (centres undefined),1%,·,·,·,·
Cc1ccc(-n2nc(-c3ccco3)cc2C(=O)O)c(C)c1,-27%,7%,10µM*,15%,-6%
COc1cccc(-c2nnc3sc(-c4ccccn4)nn23)c1,27µM*,-1%,10%,25%,-5%
CCN1C(=O)c2cccc3c(NC(=O)c4cccc(N5C(=O)CCC5=O)c4)ccc1c23,-2%,2µM*,8%,-35%,-10%
COc1cccc(O)c1CN1CCCC(C(=O)c2cccc(C(F)(F)F)c2)C1 (centres undefined),-1%,2%,71µM*,1%,-14%
Cc1ccc(N2CCN(C(=O)c3cccs3)CC2)cc1C,-16%,·,50µM*,3%,-26%
NC(=NCc1ccc(Cl)cc1Cl)NC(=O)c1nc(Cl)c(N)nc1N,·,?,25µM*,·,·
C/C(CCc1oc2ccc(Cl)cc2c1-c1ccc(C)o1)=N\O,-18%,4.5µM*,16µM*,?,-10%
CC(C)NC(=O)C1(C)CCN1C(=O)c1cccc(F)c1 (centres undefined),0%,·,·,·,·
COCCCNC(=S)NNC(=O)c1csc2ccccc12,-9%,11%,22%,-34%,?
CCCC(=O)N1CCN(c2ccc([N+](=O)[O-])cc2Cl)CC1,-15%,?,7%,?,-7%
CCOC(=O)c1cnc(SSc2ncc(C(=O)OCC)c(N)n2)nc1N,1.1µM*,·,7.9µM*,10µM*,11µM*
CC1CCCN(C(=O)COc2ccc(Nc3ccccc3)cc2)C1 (centres undefined),-1%,28µM*,-3%,27%,3%
Cc1ccc(-c2nnc(N3CCN(C(=O)Cn4c(=O)n(C)c5ccccc54)CC3)c3ccccc23)cc1,0%,?,3%,-2%,-4%
CN1/C(=C\C(=O)c2cccc(S(=O)(=O)N3CCCCC3)c2)C(C)(C)c2ccccc21,-4%,?,9%,?,-9%
COc1ccc(-c2oc(NC(=O)CCl)c(C#N)c2-c2ccc(OC)cc2)cc1,-23%,2.5µM*,-2%,?,?
C/C=C/c1ccc2oc(-c3ccc(O)cc3)c(C)c2c1,·,?,16%,?,?
C/C(=N\Nc1ccccc1)c1c(O)cc(C)oc1=O,6%,14µM*,-8%,10%,-13%
SMILES,PLK1 PBD inh,ALDH1A1 block,Sfp inh,RORg inh,Gal4-VP16 FLuc
OC[C@H]1O[C@@H](n2cnc3c(N[C@H]4C[C@H]5CC[C@@H]4C5)ncnc32)[C@H](O)[C@@H]1O,·,-9%,7%,·,·
O=C(/C=C/Sc1ccccc1)c1ccccc1,13µM*,7.9µM*,-2%,?,?
COc1ccc(C2CC(c3cccs3)=NN2C(=S)Nc2ccccc2)cc1OC (centres undefined),-5%,2%,3%,19%,2%
OC[C@@H]1CN(Cc2ccc3c(c2)OCO3)C[C@H](n2cnc3c(NCc4ccncc4)ncnc32)O1,-8%,·,·,·,·
COc1ccc(OC)c(NC(=O)CSCC(=O)O)c1,-7%,20µM*,8%,-14%,-18%
COc1ccc(Cc2noc(CN3CCN(c4ccc(Cl)cn4)CC3)n2)cc1OC,-6%,-1%,4%,1%,-23%
O=C(NCc1ccccn1)C(=O)Nc1nc(-c2ccccc2)cs1,2%,·,25%,10µM*,?
Clc1ccc(OCc2nn3c(-c4ccco4)nnc3s2)c(Cl)c1,-24%,-9%,18µM*,?,-15%
COC(=O)c1sc(NC(=S)NC(=O)c2ccccc2F)nc1C,-11%,6%,3%,21%,-22%
Cc1nc2n(n1)C(c1ccccc1)C1=C(CC(c3ccco3)CC1=O)N2 (centres undefined),-5%,?,-15%,29%,-4%
Cc1noc(/C=C/c2ccco2)c1S(=O)(=O)N1CCC(C(=O)N2CCc3ccccc3C2)CC1,-7%,?,56µM*,-6%,-5%
Cn1cccc1Cc1nnc(SCC(=O)N2CCN(c3ccccc3)CC2)n1-c1ccc(F)cc1,-5%,14µM*,-17%,45%,4%
C/C(=N\NC(=S)Nc1cccc(C)c1)c1cccc(N)c1,-12%,-11%,7%,4.5µM*,3.2µM*
O=C(Cc1ccsc1)Nc1ccccc1F,27µM*,·,15%,-2%,4%
CCC(CC)c1nnc(NC(=O)Oc2ccccc2)s1,-15%,?,23%,-3%,0%
CC(=O)Nc1cc(OC(C)=O)c2nonc2c1OC(C)=O,?,5%,40µM*,11µM*,?
COCCNS(=O)(=O)c1ccc(-c2ccc(C)cc2)cc1,-1%,?,18%,?,-16%
N/C(Cc1ccc(Cl)cc1)=N\OC(=O)c1cccc2ccccc12,-5%,?,-4%,?,10µM*
O=C1C=CC(=O)N1Cc1ccccc1,4.7µM*,·,18µM*,?,?
O=C(O)c1ccc(CO)o1,·,13%,·,11%,-8%
COc1ccc(-n2c(CNc3ccc(C)cc3)nnc2SCC(=O)Nc2nc(-c3ccccc3)cs2)cc1,-2%,14%,21%,15%,-8%
O=C(Cc1ccc(Br)cc1)Nc1ccc(S(=O)(=O)NCC2CCCO2)cc1 (centres undefined),24µM*,-12%,26%,34%,3%
NNC(=O)c1cc2sccc2s1,4%,2.5µM*,-12%,-35%,30%
O=S(OCCN1CCOCC1)C(c1ccccc1)c1ccccc1 (centres undefined),-1%,·,·,·,·
Cc1occc1C(=O)NNC(=O)c1ccccc1Br,-21%,-9%,-3%,6%,-14%
Cc1cc(=O)oc2cc(Oc3ccc([N+](=O)[O-])cc3[N+](=O)[O-])ccc12,-3%,?,-5%,11µM*,-80%
O=C(CSc1nnnn1-c1ccc(Cl)cc1)NC(=O)Nc1ccc2c(c1)OCCO2,-8%,-1%,-26%,?,?
